# In the library only some 1.2% were active in any assay of this set; here they are far more common.
# PTPN22 inh 2 = blocks human PTPN22 phosphatase activity | Q9Y2R2 | 96,000 compounds, 0.21% hits | inhibition, % at 2 µM | recombinant LYP catalytic domain, DiFMUP fluorescence | AID 640;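 active means inhibition at 2 µM at or above a set limit, the screen mean plus 3 SD, cut at about 24% in these data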;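 further: 0% = DMSO with enzyme and 100% = enzyme fully blocked by orthovanadate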
# PLK1 kinase inh = blocks human PLK1 kinase activity | P53350 | recombinant PLK1 kinase, TR-FRET peptide phosphorylation | 97,000 compounds, 0.53% hits | inhibition, % at 10 µM | AID 619;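 active means inhibition of 50% or more in the single-concentration screen; inactive means inhibition below 50%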;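 further: 0% = DMSO max control and 100% = H-89 dihydrochloride min control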
# PLK1 PBD inh = blocks phosphopeptide binding to human Plk1 polo box domain | P53350 | inhibition, %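 (tested at about 20 µM)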 | 97,000 compounds, 0.13% hits | Plk1 PBD phosphopeptide binding, fluorescence polarization | AID 693; in the data active means inhibition above about 34%, passing the limit was not always enough
# EphB4 antag = blocks human EphB4 binding to ephrin-B2; P54760; EphB4 LBD / TNYL-RAW-Alexa532 peptide, fluorescence polarization; inhibition, % at 7 µM; 97,000 compounds, 0.15% hits; AID 720;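 active means inhibition above the screen-wide mean inhibition plus 3 SD, cut at about 15% in these data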;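 further: 0% = DMSO wells and 100% = excess unlabeled TNYL-RAW peptide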
# Target sequence (P54760 whole entry, looked up, the tested form may be a part): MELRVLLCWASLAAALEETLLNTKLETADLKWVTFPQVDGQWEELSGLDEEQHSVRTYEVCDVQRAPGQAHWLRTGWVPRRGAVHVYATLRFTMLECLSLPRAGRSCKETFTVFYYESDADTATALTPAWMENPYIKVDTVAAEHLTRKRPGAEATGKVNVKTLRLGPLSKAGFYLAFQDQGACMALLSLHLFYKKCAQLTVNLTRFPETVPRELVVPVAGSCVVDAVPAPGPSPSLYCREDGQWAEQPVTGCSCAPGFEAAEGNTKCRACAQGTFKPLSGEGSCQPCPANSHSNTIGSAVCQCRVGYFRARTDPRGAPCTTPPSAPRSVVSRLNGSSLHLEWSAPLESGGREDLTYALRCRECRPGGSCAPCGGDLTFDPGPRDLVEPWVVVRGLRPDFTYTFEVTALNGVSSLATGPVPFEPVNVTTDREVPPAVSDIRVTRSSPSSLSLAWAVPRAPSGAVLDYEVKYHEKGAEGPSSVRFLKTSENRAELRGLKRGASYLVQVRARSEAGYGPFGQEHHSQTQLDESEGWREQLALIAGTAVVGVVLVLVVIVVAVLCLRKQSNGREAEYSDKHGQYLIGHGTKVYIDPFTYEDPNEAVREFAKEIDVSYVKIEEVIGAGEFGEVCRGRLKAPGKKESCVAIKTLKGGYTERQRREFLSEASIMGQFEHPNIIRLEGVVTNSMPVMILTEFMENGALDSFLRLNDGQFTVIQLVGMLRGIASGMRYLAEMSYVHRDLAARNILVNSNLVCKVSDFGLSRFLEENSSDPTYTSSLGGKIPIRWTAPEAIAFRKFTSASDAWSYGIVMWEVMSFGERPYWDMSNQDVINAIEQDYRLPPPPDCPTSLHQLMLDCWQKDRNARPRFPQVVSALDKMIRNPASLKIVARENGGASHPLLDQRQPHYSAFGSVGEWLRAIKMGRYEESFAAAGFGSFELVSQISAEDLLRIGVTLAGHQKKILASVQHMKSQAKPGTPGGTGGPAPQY
# LYP act = LYP (human) phosphatase activation. Q9Y2R2. AID 697. activation, % at 2 µM. recombinant LYP, DiFMUP fluorescence; 0 = plate median, 100 = signal doubled. 96,000 compounds, 0.11% hits;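 active means activation at 2 µM above a set limit, the mean plus 5 SD, cut at about 37% in these data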
# The depositor's hits bear a star; · = no result shown; [ ] = remark or other dose.
SMILES,PTPN22 inh 2,PLK1 kinase inh,PLK1 PBD inh,EphB4 antag,LYP act
COC(=O)NC(=S)Nc1ccc(Oc2ccc(Cl)cc2Cl)c(Cl)c1,4,-1,-27,4,2
O=C(Nc1cccc(Cl)c1Cl)c1ccncc1,0,54*,-31,0,1
O=C(CSc1nnc2scc(-c3ccccc3)n12)Nc1nsc(-c2ccc(Cl)cc2)n1,26*,-10,-4,2,-24
CN(C1CCCCC1)S(=O)(=O)c1ccc2c(c1)c(=O)c(C(=O)NCCN1CCCC1)cn2C,·,62*,-1,0,·
CCCCN(C)C(=O)c1cn(CC)c2ccc(S(=O)(=O)N(C)C)cc2c1=O,·,59*,0,0,·
O=C(c1cnn2c1NC(c1ccc(Br)cc1)CC2C(F)(F)F)N1CCN(C23CC4CC(CC(C4)C2)C3)CC1 (stereo unspecified),8,-7,-10,5,-8
Cn1c2ccc(Cl)cc2c2nc3ccccc3nc21,·,67*,14,-5,·
CCN(CC)CCCn1c(C)cc2c(c1=O)C(c1cccc(Cl)c1)C(C#N)=C(N)O2 (stereo unspecified),-7,-5,47*,-7,5
O=[N+]([O-])c1ccccc1CNC(Cc1ccccc1)c1ccccc1 (stereo unspecified),8,-12,1,-7,-8
CCOC(=O)CSc1nnc(-c2c[nH]c3ccccc23)n1CC,·,68*,-16,0,·
CC(=O)c1ccc(OCC(O)CN2CCOCC2)cc1 (stereo unspecified),·,65*,-19,-6,·
COc1cc(OC)cc(C(=O)Nc2ccccc2C(=O)N2CCCC2)c1,52*,-7,9,-2,-51
CC(C)C(CCNC(=O)CN1C(=O)c2ccccc2C1=O)c1ccco1 (stereo unspecified),8,-4,-14,-2,-4
COc1ccc(C(c2nnnn2Cc2cccs2)N2CCN(c3ccccc3F)CC2)cc1 (stereo unspecified),0,-9,7,3,-4
COC(=O)c1ccc(NC(=O)CN2CCN(c3cccc(Cl)c3)CC2)cc1,0,-6,-3,17*,1
CN(C)S(=O)(=O)c1ccc(NC(=O)COC(=O)c2ccccn2)cc1,15,-5,-26,6,-13
CCOC(=O)C1=C(C)NC(=O)NC1c1ccc(C)o1 (stereo unspecified),·,69*,18,-7,·
O=C(NNC(=O)c1ccc2ccccc2c1O)c1ccccc1Cl,24*,-17,5,3,-20
N#CC1=C2SCN(c3ccccc3)CN2C(=O)CC1c1c(Cl)cccc1Cl (stereo unspecified),7,3,12,1,-8
O=C(O)CSc1nnc(-c2cccs2)n1-c1ccc(Cl)cc1,6,-12,-11,5,-10
CCOC(=O)C1CCCN(C(=S)Nc2ccc(C)cc2C)C1 (stereo unspecified),-1,-15,5,2,-1
CC(C)CCn1c(SCCN2CCOCC2)nc2c1c(=O)[nH]c(=O)n2C,-2,-6,7,18*,0
O=C(NCc1ccco1)c1ccc2nc3sc4c(c3c(=O)n2c1)CCCC4,25*,-11,20,0,-26
C=CCn1c(SCC(=O)NCc2ccco2)nc2sc3c(c2c1=O)CCCC3,-7,-7,-20,-2,6
CN(C1CCCCC1)S(=O)(=O)c1ccc2c(c1)c(=O)c(C(=O)NCCCN1CCCC1)cn2C,·,59*,-21,-1,·
SMILES,PTPN22 inh 2,PLK1 kinase inh,PLK1 PBD inh,EphB4 antag,LYP act
CCOC(=O)C1CCCN(c2c(Nc3cccc(C)c3)c(=O)c2=O)C1 (stereo unspecified),·,61*,-5,0,·
CCc1cccc(C)c1NC(=O)CN1C(=O)c2ccccc2S1(=O)=O,·,69*,-10,-3,·
CCOC(=O)C1CCCN(c2c(Nc3ccc(OCC)cc3)c(=O)c2=O)C1 (stereo unspecified),-16,-15,-14,-3,12
O=C(CSc1nnc(-c2cccs2)n1-c1cccc(Cl)c1)c1cccc2c1OCCO2,25*,-25,13,9,-24
N#CC1=C2SCN(c3ccccc3)CN2C(=O)CC1c1ccccc1Cl (stereo unspecified),1,56*,8,3,-4
CCC(=O)c1ccc(OCC(O)CN2CCOCC2)cc1 (stereo unspecified),-1,-15,-20,0,0
COc1ccc(-c2c(NC(=O)c3ccco3)n(C)c3ccccc3c2=O)cc1,4,-8,20,-3,-4
Cc1oc(-c2ccc(Cl)cc2)nc1CN1CCC(C(=O)N2CCN(Cc3ccccc3)CC2)CC1,·,59*,-11,-1,·
O=C(/C=C/c1ccc([N+](=O)[O-])cc1)NCC1CCCO1 (stereo unspecified),1,-16,-13,-12,3
C=CCn1c(SCC(=O)Nc2nc(C)cs2)nnc1C(CO)NC(=O)c1ccccc1 (stereo unspecified),3,-11,10,-3,-4
CCn1cc(C(=O)NC2CCC(C)CC2)c(=O)c2cc(S(=O)(=O)N3CCCCC3)ccc21 (stereo unspecified),2,-14,-29,-5,-3
COc1ccc(Cn2nnnc2C(c2cc3ccc(OC)cc3[nH]c2=O)N2CCC(C)CC2)cc1 (stereo unspecified),1,9,-16,16*,1
CC(C)CCn1c(SCCc2ccccc2)nc2c1c(=O)[nH]c(=O)n2C,10,-12,-13,9,-11
O=C(NNC(=O)c1cc2cc3ccccc3nc2s1)c1cccc(Cl)c1,27*,-23,10,-7,-25
CCOC(=O)c1ccc(NC(=O)Nc2ccc(OC)c(OC)c2)cc1,-3,51*,-6,-3,4
Cc1[nH]nc2c1C1(CCN(C(=O)c3ccccc3)CC1)C(C#N)=C(N)O2,1,-3,-4,-1,2
O=C(COC(=O)[C@H](Cc1ccccc1)NC(=O)c1ccco1)NC(c1ccccc1)c1ccccc1,7,-6,-2,2,-4
O=C(COC(=O)C(Cc1ccccc1)NC(=O)c1ccco1)NC1CC1 (stereo unspecified),-1,-11,4,17*,-2
Cc1cc(C)c2c(=O)[nH]c(SCC(=O)Nc3ccccc3)nc2n1,5,52*,5,0,-6
COCc1nnc(NC(=O)CC(c2ccccc2)c2ccccc2)s1,8,-6,-18,17*,-6
Cc1sc(N/N=C/C=C/c2ccccc2)nc1-c1ccccc1,16,-7,-18,-8,-14
Cc1cc(C)c2c(=O)[nH]c(SCC(=O)Nc3ccc(N(C)C)cc3)nc2n1,-10,40,24,5,6
O=C(CCNS(=O)(=O)c1cccs1)Nc1nccs1,-8,19,10,-2,6
CCCCCC(/C=N/Nc1ccc(S(=O)(=O)N2CCOCC2)cc1[N+](=O)[O-])=C\c1ccccc1,6,-12,6,-2,-7
COCCn1c(SCC(=O)c2ccc(Cl)cc2)nnc1C(C)C,0,-3,-9,1,-2
O=C(NC(C(=O)N/N=C/c1c2ccccc2cc2ccccc12)c1n[nH]c(=O)c2ccccc12)c1ccccc1 (stereo unspecified),20,-9,6,5,-18
CCn1cc(C(=O)N2CCCCC2)c(=O)c2cc(S(=O)(=O)N3CCC(C)CC3)ccc21,4,50*,-5,3,-6

# Screening results from PubChem.
